Only some compounds are listed: those with a hit (about 10% of all), similar ones and a draw of the others.
G9a inh = inhibitors of human histone lysine methyltransferase G9a | Q96KQ7 | G9a H3K9 monomethylation, AlphaScreen, 2 h | Potency, µM (top dose mostly 102 µM), inactives show at the highest dose activity, negative = inhibition, most hits filed as inhibitors | AID 504332 | actives 8.8% (n = 350,000); further: potency means the concentration at half of the fitted maximal effect; on the % scale 0 is the no-effect control and ±100 the full control effect; nearly all actives have a fitted effect of over 75% in size
Target sequence (Q96KQ7 913-1193 limits assumed): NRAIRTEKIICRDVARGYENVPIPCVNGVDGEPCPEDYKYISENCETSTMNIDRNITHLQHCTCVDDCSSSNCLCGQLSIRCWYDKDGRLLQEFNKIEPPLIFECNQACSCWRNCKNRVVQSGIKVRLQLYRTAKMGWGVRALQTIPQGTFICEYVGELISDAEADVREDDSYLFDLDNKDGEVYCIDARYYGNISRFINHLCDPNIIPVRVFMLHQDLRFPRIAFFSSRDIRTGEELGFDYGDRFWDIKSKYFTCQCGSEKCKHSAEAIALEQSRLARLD
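Compounds were preincubated with 20 nM G9a for 15 min, after which biotinylated H3K9 peptide (500 nM) and SAM (20 uM) started a 2 h room-temperature reaction. Monomethylated product was quantified by antibody-based AlphaScreen chemiluminescence.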
CtBP-E1A inh = CtBP/E1A binding inhibition | AlphaScreen GST-E1A/His-CtBP binding, 1536-well; hits give low values | activity change, % (no concentration beside the values) | actives 0.49% (n = 340,000) | AID 651724; in the data active means activity change below about -65%; inconclusive means mostly about -30% to -63%; further: on the % scale 0 is the no-effect control and ±100 the full control effect
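In 5 uL wells, 23 nL compound meets equimolar GST-E1A and His-CtBP (5X stock 125 nM each) for 2 h, 37 °C. Beads (5X, 50 ug/mL) then 1 h, 37 °C, dark.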
Six1-Eya2 blk = Six1/Eya2 interaction inhibition | AlphaScreen GST-Six1/His-Eya2 binding, biochemical; hits give low values | Q15475+O00167 | activity change, % (no concentration beside the values) | actives 0.56% (n = 360,000); in the data active means activity change below about -65%; inconclusive means mostly about -30% to -63%; further: on the % scale 0 is the no-effect control and ±100 the full control effect
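Homogeneous AlphaScreen proximity assay pairing GST-Six1 with His-tagged Eya2 (added as 5X mix: 250 nM and 500 nM) in 50 mM Tris pH 8.0, 300 mM NaCl, 1 mM TCEP. Glutathione donor and nickel acceptor beads; 1 h, 37 °C, dark.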
HP1b binding inh = HP1-beta chromodomain-methylated histone interaction inhibition. AlphaScreen HP1-beta / biotin-H3K9me3 peptide binding. Potency, µM (top dose mostly 114 µM), inactives show at the top dose activity change, negative = inhibition, actives largely listed as inhibitors. actives 0.56% (n = 390,000). AID 540317; further: potency means the concentration at half of the fitted maximal effect; nearly all actives have a fitted effect of over 70% in size
Target sequence (P83916 whole entry, looked up): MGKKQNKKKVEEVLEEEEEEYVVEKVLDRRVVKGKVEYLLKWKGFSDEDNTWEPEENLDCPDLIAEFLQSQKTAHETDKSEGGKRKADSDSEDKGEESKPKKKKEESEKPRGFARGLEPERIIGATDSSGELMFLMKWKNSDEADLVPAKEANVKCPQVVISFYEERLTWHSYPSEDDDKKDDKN
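AlphaScreen: HP1-beta (50 nM) preformed 30 min with biotin-H3(1-18)K9me3 peptide (50 nM) in PBS pH 7.4, 0.01% Tween-20. Compound added for 30 min at RT, then streptavidin donor/nickel chelate acceptor beads (10 ug/mL) for 30 min.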
JMJD2A Tudor = JMJD2A Tudor domain (human) inhibition | O75164 | AlphaScreen JMJD2A-Tudor / H3K4me3 peptide binding | Potency, µM (doses to about 114 µM), for inactives: at the top dose activity change, negative = inhibition, hits mostly inhibitors | actives 4.4% (n = 390,000); further: potency means the concentration at half of the fitted maximal effect; on the % scale 0 is the no-effect control and ±100 the full control effect; nearly all actives have a fitted effect of over 50% in size
BAZ2B inh = blocks human BAZ2B; Q9UIF8; AlphaScreen BAZ2B-H3K14Ac peptide displacement; Potency, µM (doses to about 114 µM), without a hit: at the top dose activity change, negative = inhibition, hits mostly inhibitors; actives 4.4% (n = 360,000); AID 504333; further: potency means the concentration at half of the fitted maximal effect; on the % scale 0 is the no-effect control and ±100 the full control effect; nearly all actives have a fitted effect of over 60% in size
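Inhibition is scored as reduced AlphaScreen emission. The BAZ2B/b-H3(5-23)K14Ac complex (50 nM each) in PBS pH 7.4, 0.01% Tween-20 meets compound (up to 110 uM) for 30 min at RT before bead addition.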
* hit, by the source's call; u = inconclusive; x = no result shown; [ ] = another dose, or the depositor's remark. Unless noted, the call rests on the fitted dose curve; in most records, active means well fitted inhibition curve with a large enough effect; inconclusive means small, poorly fitted or top-dose-only effect; inactive means no such curve, though single readings can be large or run the other way.

SMILES	G9a inh	CtBP-E1A inh	Six1-Eya2 blk	HP1b binding inh	JMJD2A Tudor	BAZ2B inh
COc1ccc(N=C2C(=Nc3ccc(OC)cc3)N(c3ccc(OC)cc3)C(=S)N2C(=O)c2ccc(OC)cc2)cc1	3.5µM*	-12	-5	-53%	u	u
O=C(Nc1cc2c3c(c1)C1CCCC1CN3CC1CCCC21)c1ccccc1 (centres undefined)	8.9µM*	-9	-17	u	u	28µM*
COc1ccc(CC(=O)Nc2ccc(OC)c(NC(=O)c3ccco3)c2)cc1	50µM*	-5	-3	31%	-9%	-5%
CC(C)c1ccc(OCC(O)CN2CCCC2)cc1 (centres undefined)	-3%[59 µM]	8	-2	41%	-9%	-10%
C=CCSc1nc2c(sc3nc(C)cc(C)c32)c(=O)[nH]1	45µM*	-11	-12	36%	-24%	-1%
Cc1ccc(-n2nc(C)c3c(C)cc(=O)n(CC(=O)Nc4ccc(Br)cc4F)c32)cc1	10%[59 µM]	x	x	25%	0%	0%
COc1cc(NC(=O)CCC(=O)N2CCN(S(=O)(=O)c3ccc(C)cc3)CC2)cc(OC)c1	x	-8	2	17%	-23%	x
Cc1ccccc1NC(=O)CCc1c(C)nc2c(c1C)c(=O)n(C)c(=O)n2C	0%[59 µM]	x	x	32%	-5%	-12%
O=S(=O)(c1cccc(Cl)c1)N1CCN(c2nc(-c3cccs3)nc3ccccc23)CC1	x	x	x	24%	-7%	x
Cc1ccc(C2OCC(C)([N+](=O)[O-])CO2)cc1 (centres undefined)	x	4	8	14%	1%	x
CCOc1ccc(S(=O)(=O)n2nc(C)c(S(=O)(=O)N3CCCCC3)c2C)cc1	-1%[59 µM]	x	x	3%[57 µM]	-29%	-10%
COc1cc(CNCc2ccco2)ccc1OCc1ccccc1	35µM*	-5	-8	u	4µM*	u
COc1cc(C=NNc2ccccc2[N+](=O)[O-])cc(OC)c1OC	x	-16	-5	x	x	x
CCc1nnc(NC(=O)CN2CCN(S(C)(=O)=O)CC2)s1	-9%	8	-1	41%	0%	-6%
CCOc1ccc(C2C(=O)N(C3CCCCCC3)CC(=O)N2Cc2ccc(F)cc2)cc1OC (centres undefined)	-17%[59 µM]	x	x	19%	-20%	-10%
CCOc1ccc(CCNC(=O)Cn2nnc(-c3ccccc3)n2)cc1OCC	-4%[59 µM]	x	x	19%	-16%	-19%
S=c1[nH]nc(-c2ccc(Cl)cc2Cl)n1-c1ccccc1	6.3µM*	x	6	28%	-13%	-28%
N/C(=N\OC(=O)c1ccccc1[N+](=O)[O-])c1ccccn1	3.2µM*	2	1	9%	-20%[57.1 µM]	-31%
O=C(Cc1ccccc1)Nc1ccccc1N1CCCC1	56µM*	0	-5	12%	-30%	-35%
CCc1nn(C(CC)C(=O)NCc2cccc(OC)c2)c(=O)c2cc3occc3n12 (centres undefined)	-6%	1	0	13%	-32%	-10%
c1ccc2[nH]c3cc4ncnc4cc3nc2c1	-17%	-73*	u	13%[57 µM]	-28%	-12%
CC(=O)c1ccc(NC(=O)N2C3CCC2CC(O)(c2cccnc2)C3)cc1 (centres undefined)	-8%[59 µM]	1	3	29%	-9%	u
Cn1c(Sc2ccc(C(=O)O)cc2[N+](=O)[O-])nnc1-c1ccccc1	1%[59 µM]	7	0	-2%	28µM*	-13%
CCN(/N=C/c1ccc(Cl)cc1)c1cc(=O)n(C)c(=O)[nH]1	-1%[59 µM]	-9	-9	9%	40µM*	1%
CC1CCC(C(C)C)C(OCC(O)CN2CCCC(C)C2)C1 (centres undefined)	-11%	-13	-3	26%	-3%	-15%
SMILES	G9a inh	CtBP-E1A inh	Six1-Eya2 blk	HP1b binding inh	JMJD2A Tudor	BAZ2B inh
O=c1[nH]c(-[n+]2ccccc2)c(/C=N/NC([S-])=Nc2ccccc2)s1	22µM*	-2	u	-6%	-28%	-38%
CCOc1ccc(Cl)cc1CN1CCOCC1	6%[12.7 µM]	12	2	22%	-10%	-17%
CN(c1ccccc1)c1ccc(/C=C(/CCC(=O)O)c2nc3ccccc3s2)cc1[N+](=O)[O-]	x	-25	u	u	22µM*	x
CCOC(=O)c1noc2ncn(CC(=O)Nc3ccc(OC)c(Cl)c3)c(=O)c12	-14%[59 µM]	x	x	14%[57 µM]	-11%	-11%
CC1(C)S[C@H]2C(NC(=O)[C@@H](N)c3ccc(O)cc3)C(=O)N2[C@@H]1C(=O)O (some centres undefined)	3%[2.33 µM]	x	x	x	x	x
COc1cccc(CNCc2cccnc2)c1OCc1ccccc1	79µM*	-2	7	21%	3%	u
COc1ccc(OCc2ccc(-c3nc(C#N)c(N4CCN(C)CC4)o3)o2)cc1	18µM*	x	x	u	56µM*	32µM*
CCc1ccc[n+](-c2[nH]c(=O)sc2/C=N/NC([S-])=Nc2ccccc2)c1	22µM*	-23	u	-38%	u	u
CC(C)NC(=O)NC(=O)COc1ncnc2sccc12	50µM*	0	2	u	u	52%
Cc1ccc(S(=O)(=O)c2nnn3c2nc(NCc2ccc4c(c2)OCO4)c2sccc23)cc1C	u	x	x	18%	-17%	u
COc1ccc(OC)c(NC(=O)CS(=O)(=O)Cc2ccccc2)c1	x	0	-3	31%	-4%	-8%
COc1cccc(/C=N/NC(=O)c2cc(-c3cccn3C)n[nH]2)c1	-16%[59 µM]	u	u	u	-34%	u
CNC1C(O)C(O)C(CO)O[C@H]1OC1C(O[C@@H]2C(O)C(O)[C@@H](N=C(N)N)C(O)C2N=C(N)N)OC(C)[C@]1(O)C=O (some centres undefined)	-27%[2.33 µM]	x	x	x	x	x
Cc1ccc(Nc2nc(N)nc(CN3CCN(Cc4ccc5c(c4)OCO5)CC3)n2)cc1	12%[12.7 µM]	11	-9	-9%	u	56µM*
O=C(O)c1ccc(Sc2nnc(-c3cccc(Br)c3)o2)c([N+](=O)[O-])c1	50µM*	0	-1	10%	-2%	-38%
O=C(CN1CCN(C(=O)c2c(F)cccc2F)CC1)Nc1ccccc1C(F)(F)F	19%	x	-1	52%	-5%	3%
O=C(O)c1ccc(-c2ccc(-c3ccccc3)cc2)o1	35µM*	x	x	x	x	x
Cc1nn(-c2ccccc2)c(Cl)c1/C=N/Nc1ccc(S(=O)(=O)Nc2ccccc2C(=O)O)cc1[N+](=O)[O-]	20µM*	u	-19	u	50µM*	14µM*
Brc1cccc(CSc2nnc(-c3ccncc3)o2)c1	45µM*	13	5	58%	4%	27%
Cc1ccc2nc(C3CCCCC3)c(CC(C)(C)C)n2c1	x	-23	0	x	x	x

Assay outcomes deposited in PubChem BioAssay by National Center for Advancing Translational Sciences (NCATS).
